This is an account of results in PubChem BioAssay (EPA / NIEHS).

What all share (details): mRNA level, 48 h; actives raise or lower the signal
Read-out in assay [1]: ATP-citrate lyase (ACLY), ACLY (gene 47)
Nature of the assay: LTEA_HepaRG_ACLY: Life Technologies and Expression Analysis (LTEA) Assay for ATP-citrate lyase (ACLY) using HepaRG (AID 2283466). In short, it runs like this: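 Differentiated HepaRG cells exposed 48 h in serum-free induction medium to eight half-log concentrations up to 100 uM in 0.5% DMSO, duplicates. Transcript measured by Fluidigm TaqMan qRT-PCR, normalized to ACTB, GAPDH, POLR2A; bidirectional fit versus DMSO.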

Read-out in assay [2]: Peroxisomal acyl-coenzyme A oxidase 1 (ACOX1) gene, ACOX1 (gene 51)
Nature of the assay: LTEA_HepaRG_ACOX1: Life Technologies and Expression Analysis (LTEA) Assay for Peroxisomal acyl-coenzyme A oxidase 1 (ACOX1) gene using HepaRG (AID 2283467). An outline of the steps:
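HepaRG cells, plated 48 h then switched to serum-free induction medium, were exposed in duplicate for 48 h to 8-point half-log concentrations up to 100 uM in 0.5% DMSO. ACOX1 mRNA was measured by qRT-PCR, normalized to ACTB/GAPDH/POLR2A, and fitted bidirectionally versus DMSO.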

Read-out in assay [3]: Alkaline Phosphatase, Placental (ALPP) gene, ALPP (gene 250)
Put plainly: LTEA_HepaRG_ALPP: Life Technologies and Expression Analysis (LTEA) Assay for Alkaline Phosphatase, Placental (ALPP) gene using HepaRG (AID 2283468). An outline of the steps: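 HepaRG cells plated 48 h, then exposed in duplicate for 48 h in serum-free induction medium to 8-point half-log series from 100 uM in 0.5% DMSO. ALPP mRNA by TaqMan qRT-PCR, normalized to ACTB/GAPDH/POLR2A; bidirectional fit versus DMSO.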

Read-out in assay [4]: Bcl-2 (BAD) gene, BAD (gene 572)
Put plainly: LTEA_HepaRG_BAD: Life Technologies and Expression Analysis (LTEA) Assay for Bcl-2 (BAD) gene using HepaRG (AID 2283469). An outline of the steps:
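Differentiated HepaRG cells were exposed in duplicate in 0.5% DMSO for 48 h to eight-point half-log concentrations up to 100 uM. BAD mRNA was measured by Fluidigm TaqMan qRT-PCR, normalized to ACTB, GAPDH and POLR2A, and fitted bidirectionally against DMSO.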

Read-out in assay [5]: Bcl-2 (BAX) gene, BAX (gene 581)
Nature of the assay: LTEA_HepaRG_BAX: Life Technologies and Expression Analysis (LTEA) Assay for Bcl-2 (BAX) gene using HepaRG (AID 2283470). In short, it runs like this:
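HepaRG (human liver), 48 h exposure, duplicate wells. 8-pt curve, half-log from 100 uM, 0.5% DMSO. BAX transcript by TaqMan qRT-PCR; ACTB/GAPDH/POLR2A normalization; gain or loss vs DMSO baseline.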

Read-out in assay [6]: adenosine kinase (ADK) gene, ADK (gene 132)
Put plainly: LTEA_HepaRG_ADK: Life Technologies and Expression Analysis (LTEA) Assay for adenosine kinase (ADK) gene using HepaRG (AID 2283471). In short, it runs like this:
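HepaRG (human liver), 48 h chemical exposure, 8-pt half-log series, top 100 uM, 0.5% DMSO vehicle. Readout: ADK mRNA by qRT-PCR vs housekeeping genes; bidirectional curve fit relative to DMSO baseline.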

Read-out in assay [7]: Alpha-fetoprotein (AFP) gene, AFP (gene 174)
Put plainly: LTEA_HepaRG_AFP: Life Technologies and Expression Analysis (LTEA) Assay for Alpha-fetoprotein (AFP) gene using HepaRG (AID 2283472). An outline of the steps:
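HepaRG, single lot; 48 h post-plating -> serum-free induction medium; cpd 8-pt, 100 uM top, half-log, 0.5% DMSO, duplicate, 48 h. RNA -> qRT-PCR AFP, norm ACTB/GAPDH/POLR2A. Bidirectional fit vs DMSO.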

Read-out in assay [8]: Apoptosis regulator Bcl-2 (Homo sapiens) (UniProt P10415)
Nature of the assay: LTEA_HepaRG_BCL2: Life Technologies and Expression Analysis (LTEA) Assay for Bcl-2 gene using HepaRG (AID 2283475). In short, it runs like this: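 HepaRG, plated 48 h then switched to serum-free induction medium; dosed 48 h, 8 conc. (max 100 uM, half-log steps), duplicate, 0.5% DMSO. Lysis in RLT, RNA isolated, TaqMan qRT-PCR for BCL2; ACTB/GAPDH/POLR2A normalisation; bidirectional fit vs DMSO.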

Read-out in assay [9]: Bcl-2 (BID) gene, BID (gene 637)
Put plainly: LTEA_HepaRG_BID: Life Technologies and Expression Analysis (LTEA) Assay for Bcl-2 (BID) gene using HepaRG (AID 2283476). An outline of the steps: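 Transcript levels of BID, measured by qRT-PCR and normalized to three housekeeping genes, were fitted bidirectionally against DMSO controls. Cells were HepaRG, dosed 48 h at up to 100 uM.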

Read-out in assay [10]: Caspase-3 (Homo sapiens) (UniProt P42574)
Nature of the assay: LTEA_HepaRG_CASP3: Life Technologies and Expression Analysis (LTEA) Assay for cysteine-aspartic acid protease (CASP3) using HepaRG (AID 2283477). In short, it runs like this: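 Differentiated HepaRG cells, plated 48 h, were treated in duplicate in serum-free induction medium for 48 h with eight half-log concentrations up to 100 uM in 0.5% DMSO. CASP3 mRNA measured by qRT-PCR, normalized to ACTB, GAPDH, POLR2A.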

Read-out in assay [11]: Cytochrome P450 (CYP24A1), CYP24A1 (gene 1591)
Put plainly: LTEA_HepaRG_CYP24A1: Life Technologies and Expression Analysis (LTEA) Assay for Cytochrome P450 (CYP24A1) using HepaRG (AID 2283478). An outline of the steps: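 HepaRG cells plated 48 h, then exposed in duplicate in serum-free induction medium for 48 h to 8-point half-log series from 100 uM in 0.5% DMSO. CYP24A1 mRNA by Fluidigm qRT-PCR, normalized to ACTB, GAPDH, POLR2A; bidirectional fit versus DMSO.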

Read-out in assay [12]: Cytochrome P450 (CYP1A2), CYP1A2 (gene 1544)
Nature of the assay: LTEA_HepaRG_CYP1A2: Life Technologies and Expression Analysis (LTEA) Assay for Cytochrome P450 (CYP1A2) using HepaRG (AID 2283479). In short, it runs like this: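 Differentiated human HepaRG cells in serum-free induction medium exposed 48 hours in duplicate to 8 half-log concentrations from 100 uM, 0.5% DMSO. CYP1A2 mRNA quantified by qRT-PCR, normalized to ACTB, GAPDH and POLR2A; bidirectional fitting versus DMSO.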

Read-out in assay [13]: cysteine-aspartic acid protease (CASP8), CASP8 (gene 841)
Put plainly: LTEA_HepaRG_CASP8: Life Technologies and Expression Analysis (LTEA) Assay for cysteine-aspartic acid protease (CASP8) using HepaRG (AID 2283480). In short, it runs like this:
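Differentiated HepaRG cells in serum-free induction medium, 48 h exposure, eight-point half-log series from 100 uM in 0.5% DMSO, duplicates. CASP8 mRNA by qRT-PCR, normalized to ACTB, GAPDH, POLR2A; bidirectional fit versus DMSO.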

Read-out in assay [14]: Cytochrome P450 (CYP2B6), CYP2B6 (gene 1555)
Nature of the assay: LTEA_HepaRG_CYP2B6: Life Technologies and Expression Analysis (LTEA) Assay for Cytochrome P450 (CYP2B6) using HepaRG (AID 2283481). In short, it runs like this:
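Differentiated human HepaRG cells in serum-free induction medium, dosed in duplicate for 48 h over 8 half-log concentrations topping at 100 uM (0.5% DMSO). CYP2B6 mRNA measured by TaqMan qRT-PCR, normalized to ACTB, GAPDH, POLR2A; bidirectional fit versus DMSO.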

Read-out in assay [15]: Cytochrome P450 2C19 (Homo sapiens) (UniProt P33261)
Nature of the assay: LTEA_HepaRG_CYP2C19: Life Technologies and Expression Analysis (LTEA) Assay for CYP2C19 using HepaRG (AID 2283482). In short, it runs like this: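 Differentiated HepaRG cells in serum-free induction medium exposed 48 h in duplicate, 8 concentrations from 100 uM by half-log steps in 0.5% DMSO. CYP2C19 mRNA measured by TaqMan qRT-PCR, normalized to ACTB, GAPDH, POLR2A. Bidirectional fit versus DMSO.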

Read-out in assay [16]: CYP2C8 (gene 1558)
Nature of the assay: LTEA_HepaRG_CYP2C8: Life Technologies and Expression Analysis (LTEA) Assay for CYP2C8 using HepaRG (AID 2283483). In short, it runs like this:
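Differentiated HepaRG cells in serum-free induction medium exposed 48 h in duplicate to 8 half-log concentrations from 100 uM in 0.5% DMSO. CYP2C8 mRNA by qRT-PCR normalized to ACTB, GAPDH, POLR2A; bidirectional fit versus DMSO.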

Read-out in assay [17]: CYP2C9 (gene 1559)
Nature of the assay: LTEA_HepaRG_CYP2C9: Life Technologies and Expression Analysis (LTEA) Assay for CYP2C9 using HepaRG (AID 2283484). An outline of the steps:
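Differentiated human HepaRG cells in serum-free induction medium were exposed 48 h to chemicals in 8-point half-log series from 100 uM (0.5% DMSO), in duplicate. CYP2C9 mRNA was measured by qRT-PCR, normalized to ACTB/GAPDH/POLR2A, with bidirectional fitting versus DMSO.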

Read-out in assay [18]: Broad substrate specificity ATP-binding cassette transporter ABCG2 (Homo sapiens) (UniProt Q9UNQ0)
Put plainly: LTEA_HepaRG_ABCG2: Life Technologies and Expression Analysis (LTEA) Assay for ABC Transporter (ABCG2) using HepaRG (AID 2283465). An outline of the steps:
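Differentiated HepaRG cells were exposed for 48 h in serum-free induction medium to 8 half-log concentrations, top 100 uM, in 0.5% DMSO. ABCG2 mRNA was measured by qRT-PCR, normalized to ACTB, GAPDH and POLR2A, with bidirectional fitting versus DMSO.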

The source made the active and inactive calls. Rule for the calls: active = hit-call score of the fitted dose curve at least 0.9, where 1 is the maximum; inactive = score below 0.9.

Sequence of Caspase-3 (Homo sapiens) (P42574 whole entry, looked up): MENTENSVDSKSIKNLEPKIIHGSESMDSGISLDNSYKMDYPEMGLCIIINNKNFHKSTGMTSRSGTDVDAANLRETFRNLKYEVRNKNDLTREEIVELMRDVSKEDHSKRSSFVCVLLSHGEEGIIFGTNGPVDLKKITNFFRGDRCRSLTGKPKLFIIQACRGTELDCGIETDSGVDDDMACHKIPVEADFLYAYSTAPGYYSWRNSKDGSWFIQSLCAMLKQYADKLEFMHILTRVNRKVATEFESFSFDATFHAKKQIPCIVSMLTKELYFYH
Sequence of Apoptosis regulator Bcl-2 (Homo sapiens) (P10415 whole entry, looked up): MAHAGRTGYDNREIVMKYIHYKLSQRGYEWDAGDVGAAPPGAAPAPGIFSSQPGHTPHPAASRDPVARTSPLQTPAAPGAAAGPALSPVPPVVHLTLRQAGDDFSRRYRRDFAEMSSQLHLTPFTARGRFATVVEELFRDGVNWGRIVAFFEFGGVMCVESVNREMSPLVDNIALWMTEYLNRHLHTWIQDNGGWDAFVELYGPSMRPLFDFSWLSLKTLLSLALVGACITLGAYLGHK
Sequence of Cytochrome P450 2C19 (Homo sapiens) (P33261 whole entry, looked up): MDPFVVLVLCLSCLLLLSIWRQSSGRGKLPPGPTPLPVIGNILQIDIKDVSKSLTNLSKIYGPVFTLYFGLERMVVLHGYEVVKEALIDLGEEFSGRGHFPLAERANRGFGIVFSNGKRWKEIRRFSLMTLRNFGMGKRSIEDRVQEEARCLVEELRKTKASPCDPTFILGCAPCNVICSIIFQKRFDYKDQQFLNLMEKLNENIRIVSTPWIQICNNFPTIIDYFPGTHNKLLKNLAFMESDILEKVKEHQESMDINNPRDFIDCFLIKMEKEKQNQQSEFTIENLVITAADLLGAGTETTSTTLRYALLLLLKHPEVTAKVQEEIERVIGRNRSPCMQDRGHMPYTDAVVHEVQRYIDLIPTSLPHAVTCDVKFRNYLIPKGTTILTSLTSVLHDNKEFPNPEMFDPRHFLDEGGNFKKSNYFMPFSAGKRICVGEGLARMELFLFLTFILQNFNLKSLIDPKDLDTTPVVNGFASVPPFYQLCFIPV
Sequence of Broad substrate specificity ATP-binding cassette transporter ABCG2 (Homo sapiens) (Q9UNQ0 whole entry, looked up): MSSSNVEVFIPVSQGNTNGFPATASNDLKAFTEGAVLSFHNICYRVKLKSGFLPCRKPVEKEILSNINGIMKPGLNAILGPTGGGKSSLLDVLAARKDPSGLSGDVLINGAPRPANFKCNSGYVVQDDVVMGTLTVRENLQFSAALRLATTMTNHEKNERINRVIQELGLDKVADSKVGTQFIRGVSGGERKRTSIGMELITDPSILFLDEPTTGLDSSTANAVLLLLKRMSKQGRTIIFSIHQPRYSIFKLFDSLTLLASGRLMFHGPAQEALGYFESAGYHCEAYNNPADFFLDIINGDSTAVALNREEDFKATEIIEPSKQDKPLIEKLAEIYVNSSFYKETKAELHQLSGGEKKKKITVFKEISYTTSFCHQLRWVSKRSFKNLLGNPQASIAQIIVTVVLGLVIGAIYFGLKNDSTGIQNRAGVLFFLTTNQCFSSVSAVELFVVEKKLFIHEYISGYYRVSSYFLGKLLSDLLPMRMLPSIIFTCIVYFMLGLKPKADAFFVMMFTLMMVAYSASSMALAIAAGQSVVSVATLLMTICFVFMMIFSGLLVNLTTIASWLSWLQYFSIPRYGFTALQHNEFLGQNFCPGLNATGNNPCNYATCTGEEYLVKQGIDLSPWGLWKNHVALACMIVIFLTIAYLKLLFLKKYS

What is called AC50 is the midpoint of the concentration-response curve, whichever way the signal moves. Consider `C=CC1(C)OC(=O)N(c2cc(Cl)cc(Cl)c2)C1=O` (configuration not stated), for which the call in assay [1], in assay [2], in [3], in [4], in assay [5] and in [6] was inactive. Besides, the result in assay [7], in assay [8], in [9], in assay [10], in [11] and in [13] was inactive. In addition, the result in assay [17] was inactive. The AC50 is 18.8 µM (active) in assay [12], 7.99 µM (active) in assay [14], 18.4 µM (active) in assay [15] and 16.7 µM (active) in [16].
With `O=C(O)COc1nc(Cl)c(Cl)cc1Cl`, the compound was called inactive in assay [18], in assay [1], in assay [2], in [3], in assay [4] and in assay [5]. The compound was called inactive in assay [6], in [7], in [8], in [9], in assay [10] and in assay [11]. The compound was classed as inactive in assay [12], in assay [13], in [16] and in assay [17]. The AC50 in assay [14] and in assay [15] was 51 µM (active) throughout.
In the case of `CON(C)C(=O)Nc1ccc(Cl)c(Cl)c1`, the AC50 in assay [18] was 78.2 µM (active); in [3] it was 42 µM (active); in [7], 74.2 µM (active); in assay [12], 29.8 µM (active); in [14], 24 µM (active); in [15], 65.1 µM (active). For the same compound, the call in assay [2], in [4], in assay [5], in assay [6], in assay [8] and in [9] was inactive. In addition, the result in [10], in assay [11], in [13], in assay [16] and in assay [17] was inactive.
